Data from PubChem BioAssay (EPA / NIEHS).
Records with an inconclusive call do not appear. Activity calls are given as the source filed them. Rule for the calls, unless noted: active = hit-call score of the fitted dose curve at least 0.9, where 1 is the maximum; inactive = score below 0.9.

Columns and labels:
[1] = target: Bile acid receptor (Homo sapiens) (UniProt Q96RI1); experiment: ATG_FXR_TRANS: Attagene TRANS-FACTORIAL HepG2 Assay for Farnesoid X Receptor (FXR) (AID 2282979; active = hit-call score of the fitted dose curve at least 0.9, where 1 is the maximum;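 note: hits raise reporter mRNA above DMSO so AC50 marks FXR activation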); details: HepG2 Attagene TRANS FXR-GAL4 reporter transcription
Summary of the method: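 Read-out: fluorescent reporter transcripts quantified by capillary electrophoresis after RT-PCR of total RNA. Source cells were HepG2 transiently carrying chimeric NR-GAL4 plus GAL4-UAS reporter units, dosed 24 h. Activity fitted upward relative to DMSO baseline.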

[2] = ATG_M_32_TRANS: Attagene TRANS-FACTORIAL HepG2 Assay for M32 Transcription Factor (Internal Marker) (AID 2282984; active = hit-call score of the fitted dose curve at least 0.9, where 1 is the maximum); details: HepG2 Attagene TRANS M32 internal marker reporter
Summary of the method: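 Internal background reporter in transfected HepG2: after 24 h chemical exposure, RNA reverse-transcribed, reporter cDNA amplified, fluorescently labelled and HpaI-cut, then sized by capillary electrophoresis. Gain of signal fitted against DMSO control.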

[3] = target: Transcriptional activator Myb (Homo sapiens) (UniProt P10242); experiment: ATG_Myb_CIS: Attagene CIS-FACTORIAL HepG2 Assay for human Myeloblastosis (Myb) Proto-Oncogene Transcription Factor (AID 2282986); details: HepG2 Attagene CIS-FACTORIAL Myb reporter transcription; actives raise or lower the signal
Summary of the method: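 Reporter transcript levels, quantified by fluorescent RT-PCR and capillary electrophoresis, serve as the read-out. Transfected HepG2 cells carrying cis-promoter reporter units are dosed for 24 hours, and curves are fitted bidirectionally against DMSO controls.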

[4] = target: Nuclear respiratory factor 1 (Homo sapiens) (UniProt Q16656); experiment: ATG_NRF1_CIS: Attagene CIS-FACTORIAL HepG2 Assay for human Nuclear Respiratory Factor 1 (NRF1) Orphan Gene (AID 2282987); details: HepG2 NRF1 cis-element reporter, Attagene multiplex; actives raise or lower the signal
Summary of the method: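 Multiplexed cis-reporter assay, HepG2 cells, 24 h treatment. Total RNA → oligo(dT) RT → PCR with reporter-specific primers → 6-FAM primer extension → HpaI cut → CE. Bidirectional fit vs DMSO.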

[5] = ATG_NFI_CIS: Attagene CIS-FACTORIAL HepG2 Assay for human Nuclear Factor I (NFI) (AID 2282989); details: HepG2 cis-regulatory reporter, NFI response element transcription; actives raise or lower the signal
Summary of the method: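 Read-out: reporter mRNA via RT-PCR plus capillary electrophoresis with fluorescence detection. Transiently transfected HepG2 (endogenous TF activity on cis promoters), 24 h compound exposure; gain or loss of signal fitted against DMSO.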

[6] = ATG_NRF2_ARE_CIS: Attagene CIS-FACTORIAL HepG2 Assay for human Nuclear Factor Erythroid 2 Related Factor 2 (NFR2) response to Antioxidant Response Elements (ARE) (AID 2282992); details: HepG2 Attagene ARE/NRF2 reporter, transcription factor activity; actives raise or lower the signal;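 for AC50: reporter mRNA level measured by RT-PCR and capillary electrophoresis fluorescence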
Summary of the method: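 Endogenous transcription factor activity in human liver HepG2 cells is tracked via a cis-element-driven reporter within a multiplexed set. mRNA induction is read by RT-PCR and capillary electrophoresis after 24 h, with DMSO as baseline.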

[7] = ATG_Oct_MLP_CIS: Attagene CIS-FACTORIAL HepG2 Assay for human Octamer-Binding Transcription Factor (Oct) (AID 2282993); details: HepG2 Attagene cis-factorial Oct reporter, mRNA; actives raise or lower the signal
Summary of the method: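 Read-out: reporter mRNA via RT-PCR plus capillary electrophoresis of 6-FAM-labelled fragments. Transiently transfected HepG2, 24 h exposure, endogenous TF activity on cis elements. Gain or loss of signal fitted relative to DMSO.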

[8] = target: Cellular tumor antigen p53 (Homo sapiens) (UniProt P04637); experiment: ATG_p53_CIS: Attagene CIS-FACTORIAL HepG2 Assay for human p53 Transcription Factor (AID 2282994); details: HepG2 p53 cis-element reporter, Attagene mRNA; actives raise or lower the signal
Summary of the method: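 Steps: transfect HepG2 with multiplexed cis reporter constructs; dose chemicals 24 h; extract RNA, reverse-transcribe, PCR-amplify reporter sequences; FAM-label, HpaI-digest, resolve fragments by CE. Activity fitted both directions relative to DMSO.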

[9] = BSK_3C_TissueFactor: BioMAP Diversity Plus: 3C Assay for Tissue Factor Biomarker Activity (AID 2282997); details: BioMAP 3C HUVEC, tissue factor biomarker readout; actives raise or lower the signal
Summary of the method: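 HUVEC, 3C system, 24 h post-dose; Tissue Factor by ELISA; bidirectional fit vs DMSO baseline.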

[10] = BSK_3C_uPAR: BioMAP Diversity Plus: 3C Assay for Urokinase-type plasminogen activator receptor (uPAR) Biomarker Activity (AID 2282998); details: BioMAP 3C HUVEC, uPAR biomarker ELISA; actives raise or lower the signal
Summary of the method: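 HUVEC primary cells; 24 h post-dose; uPAR by ELISA; gain or loss of signal fitted bidirectionally vs DMSO baseline.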

[11] = BSK_3C_VCAM1: BioMAP Diversity Plus: 3C Assay for Vascular cell adhesion molecule 1 (VCAM1) Biomarker Activity (AID 2282999); details: BioMAP 3C HUVEC, VCAM1 ELISA, cytokine-stimulated; actives raise or lower the signal
Summary of the method: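 Activity fitted in both directions relative to DMSO, with ELISA measurement of the surface marker on primary HUVEC (3C) at 24 h post-treatment; parallel SRB staining (0.1% SRB, TCA-fixed, 560 nm) flagged overt cytotoxicity.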

[12] = target: human Peroxisome Proliferator-activated Receptor alpha (PPARa), PPARA (gene 5465) (UniProt Q07869); experiment: ATG_PPARa_TRANS: Attagene TRANS-FACTORIAL HepG2 Assay for human Peroxisome Proliferator-activated Receptor alpha (PPARa) (AID 2283001; active = hit-call score of the fitted dose curve at least 0.9, where 1 is the maximum;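 for AC50: potency for gain of reporter signal over DMSO so agonist or activator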)
Summary of the method: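 Reporter transcripts quantified by RT-PCR plus capillary electrophoresis after 24 h treatment, fitted upward relative to DMSO. Cells: human HepG2 transiently carrying multiple GAL4-UAS reporter units driven by NR-Gal4 chimeras.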

[13] = target: human Peroxisome Proliferator-activated Receptor delta (PPARd), PPARD (gene 5467) (UniProt Q03181); experiment: ATG_PPARd_TRANS: Attagene TRANS-FACTORIAL HepG2 Assay for human Peroxisome Proliferator-activated Receptor delta (PPARd) (AID 2283002; active = hit-call score of the fitted dose curve at least 0.9, where 1 is the maximum)
Summary of the method: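 Read-out is induced reporter mRNA, quantified by RT-PCR with fluorescent labelling and capillary electrophoresis after 24 h dosing. Cells are HepG2 transiently carrying multiple GAL4-UAS reporter units driven by exogenous NR-GAL4 chimeras; DMSO serves as baseline.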

[14] = target: Myc proto-oncogene protein (Homo sapiens) (UniProt P01106); experiment: ATG_Myc_CIS: Attagene CIS-FACTORIAL HepG2 Assay for human Myelocytomatosis (Myc) Proto-Oncogene Transcription Factor (AID 2282990); details: HepG2, Attagene cis-reporter transcription factor activity; actives raise or lower the signal
Summary of the method: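 After 24 h chemical treatment of HepG2 cells carrying multiplexed cis-regulated reporter constructs, reporter transcripts quantified by RT-PCR and capillary electrophoresis of fluorescent fragments. Gain or loss fitted against DMSO baseline.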

[15] = ATG_NF_kB_CIS: Attagene CIS-FACTORIAL HepG2 Assay for human Nuclear Factor Kappa B (NF-kB) (AID 2282991); details: HepG2 Attagene cis-factorial NF-kB reporter mRNA; actives raise or lower the signal
Summary of the method: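 Transient MRTU transfection of human HepG2 liver cells → 24 h chemical exposure → total RNA, oligo(dT) RT → PCR, 6-FAM primer extension, HpaI digest 2 h 37 C → CE fragment analysis. Bidirectional fitting, DMSO negative control.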

[16] = BSK_4H_Eotaxin3: BioMAP Diversity Plus: 4H Assay for Eotaxin 3 Biomarker Activity (AID 2283000); details: primary human endothelial cells (HUVEC); actives raise or lower the signal
Summary of the method: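 Readout is Eotaxin-3 (CCL26) level by ELISA in primary human umbilical vein endothelial cells harvested 24 h after chemical exposure; activity fitted in both directions against DMSO control.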

[17] = target: Oxysterols receptor LXR-alpha (Homo sapiens) (UniProt Q13133); experiment: ATG_LXRa_TRANS: Attagene TRANS-FACTORIAL HepG2 Assay for human Liver X Receptor alpha (LXRa) (AID 2282980; active = hit-call score of the fitted dose curve at least 0.9, where 1 is the maximum); details: HepG2 Attagene TRANS reporter, LXRa transactivation
Summary of the method: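 Read-out: reporter transcript levels by RT-PCR plus capillary electrophoresis, fluorescence intensity. Transiently transfected HepG2, exogenous NR-GAL4 chimera, GAL4-UAS reporters; 24 h compound exposure. Activity = increase over DMSO negative control.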

[18] = target: Oxysterols receptor LXR-beta (Homo sapiens) (UniProt P55055); experiment: ATG_LXRb_TRANS: Attagene TRANS-FACTORIAL HepG2 Assay for human Liver X Receptor beta (LXRb) (AID 2282981; active = hit-call score of the fitted dose curve at least 0.9, where 1 is the maximum); details: HepG2 Attagene TRANS GAL4-LXRb reporter, mRNA
Summary of the method: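 After 24 h chemical treatment of transfected HepG2 cells carrying exogenous NR-Gal4 chimeras, reporter mRNA was quantified by fluorescent RT-PCR and capillary electrophoresis; activity taken as increase over DMSO controls.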

[19] = target: Nuclear receptor subfamily 4 group A member 2 (Homo sapiens) (UniProt P43354); experiment: ATG_NURR1_TRANS: Attagene TRANS-FACTORIAL HepG2 Assay for human Nuclear Receptor Related Protein 1 (NURR1) (AID 2282985; active = hit-call score of the fitted dose curve at least 0.9, where 1 is the maximum); details: HepG2 Attagene TRANS reporter, mRNA readout
Summary of the method: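 Reporter transcript induction, measured by RT-PCR with fluorescent labelling, HpaI digestion and capillary electrophoresis, after 24 hr dosing of human HepG2 cells transiently expressing an exogenous NR-Gal4 fusion with GAL4-UAS-driven reporters; DMSO as baseline.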

[20] = ATG_M_06_TRANS: Attagene TRANS-FACTORIAL HepG2 Assay for M06 Transcription Factor (Internal Marker) (AID 2282983; active = hit-call score of the fitted dose curve at least 0.9, where 1 is the maximum); details: HepG2 Attagene TRANS M06 internal marker reporter
Summary of the method: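 Read-out: fluorescent reporter cDNA fragments resolved by capillary electrophoresis after RT-PCR and HpaI cut. Source cells were HepG2 carrying transfected multi-reporter GAL4 constructs, dosed 24 h. Increase over DMSO control analysed.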

Measured: AC50

Chain of Oxysterols receptor LXR-alpha (Homo sapiens) (Q13133 whole entry, looked up, the tested form may be a part): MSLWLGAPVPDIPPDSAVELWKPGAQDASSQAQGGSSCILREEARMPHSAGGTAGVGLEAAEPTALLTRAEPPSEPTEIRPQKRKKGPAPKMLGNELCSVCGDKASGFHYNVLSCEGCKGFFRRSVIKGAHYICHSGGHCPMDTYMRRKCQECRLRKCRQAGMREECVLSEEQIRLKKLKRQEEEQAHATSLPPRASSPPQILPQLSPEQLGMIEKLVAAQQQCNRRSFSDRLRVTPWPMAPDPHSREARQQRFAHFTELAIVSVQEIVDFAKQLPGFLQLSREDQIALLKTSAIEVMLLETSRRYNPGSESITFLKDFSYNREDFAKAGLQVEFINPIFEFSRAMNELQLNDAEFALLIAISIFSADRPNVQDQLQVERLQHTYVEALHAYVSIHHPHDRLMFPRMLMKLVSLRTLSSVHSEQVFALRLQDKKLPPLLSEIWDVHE
Chain of Cellular tumor antigen p53 (Homo sapiens) (P04637 whole entry, looked up, the tested form may be a part): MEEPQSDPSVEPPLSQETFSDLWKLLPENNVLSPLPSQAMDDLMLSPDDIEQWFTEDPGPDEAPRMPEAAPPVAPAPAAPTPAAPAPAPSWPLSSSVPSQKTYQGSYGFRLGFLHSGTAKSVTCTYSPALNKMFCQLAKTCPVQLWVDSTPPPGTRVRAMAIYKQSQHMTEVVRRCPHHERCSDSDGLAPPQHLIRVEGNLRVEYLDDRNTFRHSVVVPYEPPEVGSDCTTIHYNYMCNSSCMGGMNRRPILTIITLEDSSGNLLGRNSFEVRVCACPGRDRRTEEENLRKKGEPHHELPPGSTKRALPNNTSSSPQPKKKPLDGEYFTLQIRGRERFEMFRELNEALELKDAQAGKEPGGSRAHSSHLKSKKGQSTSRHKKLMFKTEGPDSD
Chain of Oxysterols receptor LXR-beta (Homo sapiens) (P55055 whole entry, looked up, the tested form may be a part): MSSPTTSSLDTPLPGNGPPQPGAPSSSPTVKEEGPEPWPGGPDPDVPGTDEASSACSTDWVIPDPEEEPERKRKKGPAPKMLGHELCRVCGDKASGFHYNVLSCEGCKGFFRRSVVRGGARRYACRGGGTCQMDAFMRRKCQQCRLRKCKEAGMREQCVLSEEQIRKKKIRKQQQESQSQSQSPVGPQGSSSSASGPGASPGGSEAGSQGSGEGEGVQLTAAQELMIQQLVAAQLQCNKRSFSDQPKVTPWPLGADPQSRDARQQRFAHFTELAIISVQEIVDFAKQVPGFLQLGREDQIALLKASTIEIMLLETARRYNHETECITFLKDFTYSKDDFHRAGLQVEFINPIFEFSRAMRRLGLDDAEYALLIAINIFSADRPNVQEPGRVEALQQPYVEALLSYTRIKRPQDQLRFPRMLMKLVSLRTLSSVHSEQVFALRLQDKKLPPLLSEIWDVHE
Chain of Myc proto-oncogene protein (Homo sapiens) (P01106 whole entry, looked up, the tested form may be a part): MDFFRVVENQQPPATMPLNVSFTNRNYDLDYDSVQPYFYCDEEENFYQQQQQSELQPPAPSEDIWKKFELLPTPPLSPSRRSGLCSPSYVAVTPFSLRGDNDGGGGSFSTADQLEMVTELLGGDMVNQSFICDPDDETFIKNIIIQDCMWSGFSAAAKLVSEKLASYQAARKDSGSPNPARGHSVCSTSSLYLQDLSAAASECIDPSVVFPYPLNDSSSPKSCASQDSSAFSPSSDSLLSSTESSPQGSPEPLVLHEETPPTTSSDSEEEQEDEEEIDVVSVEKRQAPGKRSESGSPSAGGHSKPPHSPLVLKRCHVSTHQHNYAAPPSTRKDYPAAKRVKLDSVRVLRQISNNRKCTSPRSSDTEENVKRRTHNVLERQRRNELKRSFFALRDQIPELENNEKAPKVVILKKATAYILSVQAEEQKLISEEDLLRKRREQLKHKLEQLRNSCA
Chain of Transcriptional activator Myb (Homo sapiens) (P10242 whole entry, looked up): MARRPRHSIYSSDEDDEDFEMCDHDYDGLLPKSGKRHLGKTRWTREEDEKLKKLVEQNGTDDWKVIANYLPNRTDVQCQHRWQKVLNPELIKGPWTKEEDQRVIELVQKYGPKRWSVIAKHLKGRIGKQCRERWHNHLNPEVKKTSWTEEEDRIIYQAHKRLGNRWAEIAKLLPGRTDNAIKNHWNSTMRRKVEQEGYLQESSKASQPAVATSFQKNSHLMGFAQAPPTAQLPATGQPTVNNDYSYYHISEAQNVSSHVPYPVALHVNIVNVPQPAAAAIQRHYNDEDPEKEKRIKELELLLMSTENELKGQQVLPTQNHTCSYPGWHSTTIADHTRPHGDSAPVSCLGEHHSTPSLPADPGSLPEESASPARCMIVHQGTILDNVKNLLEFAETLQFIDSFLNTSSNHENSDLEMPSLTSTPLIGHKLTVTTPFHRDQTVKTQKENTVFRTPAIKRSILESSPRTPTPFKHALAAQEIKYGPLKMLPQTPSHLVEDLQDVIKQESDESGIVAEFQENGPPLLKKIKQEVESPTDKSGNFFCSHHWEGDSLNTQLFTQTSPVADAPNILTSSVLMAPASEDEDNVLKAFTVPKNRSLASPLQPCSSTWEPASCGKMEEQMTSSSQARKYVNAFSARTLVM
Chain of human Peroxisome Proliferator-activated Receptor alpha (PPARa), PPARA (gene 5465) (Q07869 whole entry, looked up, the tested form may be a part): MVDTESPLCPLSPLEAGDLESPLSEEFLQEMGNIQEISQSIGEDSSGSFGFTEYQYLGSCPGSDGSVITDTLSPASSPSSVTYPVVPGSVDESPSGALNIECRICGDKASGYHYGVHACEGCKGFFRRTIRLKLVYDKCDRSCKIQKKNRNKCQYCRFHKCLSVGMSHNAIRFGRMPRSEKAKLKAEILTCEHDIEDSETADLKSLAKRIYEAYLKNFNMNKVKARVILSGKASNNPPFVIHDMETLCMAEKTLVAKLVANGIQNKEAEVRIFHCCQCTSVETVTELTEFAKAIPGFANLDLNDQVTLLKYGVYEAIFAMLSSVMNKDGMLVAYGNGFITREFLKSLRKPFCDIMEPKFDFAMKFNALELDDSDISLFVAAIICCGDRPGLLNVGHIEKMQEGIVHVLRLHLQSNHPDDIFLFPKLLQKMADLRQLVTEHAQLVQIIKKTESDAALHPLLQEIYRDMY
Chain of Nuclear respiratory factor 1 (Homo sapiens) (Q16656 whole entry, looked up): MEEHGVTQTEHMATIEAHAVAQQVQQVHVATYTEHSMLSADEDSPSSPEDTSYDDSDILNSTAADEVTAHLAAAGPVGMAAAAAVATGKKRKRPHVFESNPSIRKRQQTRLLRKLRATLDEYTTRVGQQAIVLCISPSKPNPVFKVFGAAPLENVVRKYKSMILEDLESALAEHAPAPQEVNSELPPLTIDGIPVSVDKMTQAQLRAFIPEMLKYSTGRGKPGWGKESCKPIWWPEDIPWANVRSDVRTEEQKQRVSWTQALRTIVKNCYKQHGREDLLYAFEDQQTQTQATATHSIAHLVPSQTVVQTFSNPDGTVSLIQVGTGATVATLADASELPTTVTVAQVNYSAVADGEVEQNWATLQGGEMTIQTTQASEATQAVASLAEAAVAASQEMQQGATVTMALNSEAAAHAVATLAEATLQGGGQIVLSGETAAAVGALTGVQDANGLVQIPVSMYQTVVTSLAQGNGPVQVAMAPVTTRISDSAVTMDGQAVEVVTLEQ
Chain of human Peroxisome Proliferator-activated Receptor delta (PPARd), PPARD (gene 5467) (Q03181 whole entry, looked up, the tested form may be a part): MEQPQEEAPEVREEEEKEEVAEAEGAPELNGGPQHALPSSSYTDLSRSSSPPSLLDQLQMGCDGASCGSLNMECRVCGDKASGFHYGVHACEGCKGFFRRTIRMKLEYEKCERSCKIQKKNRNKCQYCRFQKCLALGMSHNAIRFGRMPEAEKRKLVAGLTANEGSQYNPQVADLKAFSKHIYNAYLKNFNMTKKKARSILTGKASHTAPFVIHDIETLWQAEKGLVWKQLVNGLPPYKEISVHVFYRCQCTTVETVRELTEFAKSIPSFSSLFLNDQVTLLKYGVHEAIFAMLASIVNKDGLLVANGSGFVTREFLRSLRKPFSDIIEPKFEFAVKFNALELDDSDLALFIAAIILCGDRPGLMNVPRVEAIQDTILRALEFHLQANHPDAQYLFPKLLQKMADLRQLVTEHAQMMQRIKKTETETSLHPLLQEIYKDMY
Chain of Bile acid receptor (Homo sapiens) (Q96RI1 whole entry, looked up, the tested form may be a part): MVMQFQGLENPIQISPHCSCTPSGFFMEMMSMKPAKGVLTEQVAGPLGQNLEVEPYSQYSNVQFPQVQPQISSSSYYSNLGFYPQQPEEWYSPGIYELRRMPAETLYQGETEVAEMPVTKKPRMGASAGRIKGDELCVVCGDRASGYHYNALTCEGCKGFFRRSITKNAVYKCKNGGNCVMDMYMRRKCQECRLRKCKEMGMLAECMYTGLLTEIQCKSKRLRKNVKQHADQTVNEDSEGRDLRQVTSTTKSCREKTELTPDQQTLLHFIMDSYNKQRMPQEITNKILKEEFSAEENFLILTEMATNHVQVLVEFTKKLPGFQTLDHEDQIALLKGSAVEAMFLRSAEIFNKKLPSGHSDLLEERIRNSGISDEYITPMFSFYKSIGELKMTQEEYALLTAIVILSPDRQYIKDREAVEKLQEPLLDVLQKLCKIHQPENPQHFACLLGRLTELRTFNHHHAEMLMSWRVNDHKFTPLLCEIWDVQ
Chain of Nuclear receptor subfamily 4 group A member 2 (Homo sapiens) (P43354 whole entry, looked up, the tested form may be a part): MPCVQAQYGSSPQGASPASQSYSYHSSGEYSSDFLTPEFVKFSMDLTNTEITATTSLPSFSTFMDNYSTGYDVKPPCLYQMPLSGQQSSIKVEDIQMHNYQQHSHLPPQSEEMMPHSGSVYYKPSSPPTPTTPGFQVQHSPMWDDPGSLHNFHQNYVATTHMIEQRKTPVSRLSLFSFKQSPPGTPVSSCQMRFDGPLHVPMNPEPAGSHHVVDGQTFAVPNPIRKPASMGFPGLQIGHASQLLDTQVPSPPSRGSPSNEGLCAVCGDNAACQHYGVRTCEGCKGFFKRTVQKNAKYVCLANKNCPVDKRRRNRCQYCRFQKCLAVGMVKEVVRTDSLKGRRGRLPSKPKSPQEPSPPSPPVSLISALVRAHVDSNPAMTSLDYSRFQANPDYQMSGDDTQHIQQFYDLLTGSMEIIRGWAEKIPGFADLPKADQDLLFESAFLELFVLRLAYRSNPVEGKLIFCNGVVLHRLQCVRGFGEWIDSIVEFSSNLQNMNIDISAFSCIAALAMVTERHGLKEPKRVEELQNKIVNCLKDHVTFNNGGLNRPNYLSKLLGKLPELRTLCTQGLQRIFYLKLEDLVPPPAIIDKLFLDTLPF

Oc1ccc2c(c1)-c1ccccc1C2
active: [5] 37.9 µM | [6] 2.77 µM | [7] 32.6 µM | [9] 0.791 µM | [10] 14.4 µM
inactive: [1] | [2] | [3] | [4] | [8] | [11] | [12] | [13]

C1=CCCC=CCCC=CCC1
active: [6] 159 µM
not listed: [2] | [12] | [13] | [17] | [18] | [19] | [20]
inactive: all other assays above

COc1ccc(-n2nc(C(F)F)cc2-c2ccc(S(C)=O)cc2)cc1 (configuration not stated)
not listed: [1] | [3] | [12] | [19] | [20]
inactive: all other assays above

CCc1cc(SCc2sc(-c3ccc(C(F)(F)F)cc3)nc2CN2CCN(c3ccc(OC)cc3)CC2)ccc1OCC(=O)O
active: [15] 20.2 µM | [6] 4.51 µM | [7] 8.42 µM | [9] 12.4 µM | [10] 7.74 µM | [11] 27.7 µM | [16] 10.9 µM | [12] 0.0501 µM | [13] 0.00449 µM
inactive: [1] | [17] | [18] | [2] | [19] | [4] | [5] | [14] | [8]

Cn1c(=O)cc(Oc2ccc(F)cc2F)c2cnc(NCC(C)(C)O)nc21
active: [4] 51.6 µM | [5] 9.46 µM | [8] 41.7 µM | [9] 1.4 µM
inactive: [1] | [17] | [18] | [2] | [6] | [7] | [10] | [11] | [16]

COCCOc1cc2cc(C(=O)NC3CCN(C(C)C)CC3)n(CC(=O)Nc3ccc(Cl)cn3)c2cn1
active: [15] 180 µM | [6] 72.9 µM | [7] 119 µM
not listed: [13] | [18] | [19] | [20]
inactive: all other assays above

CCCCCCCCCCCCCCCO
active: [10] 35.6 µM | [11] 15.4 µM | [16] 36.5 µM
not listed: [3] | [14] | [17] | [18] | [19]
inactive: all other assays above

CC(C)=CCC/C(C)=C\CO
active: [6] 100 µM
not listed: [13] | [14] | [15] | [16] | [17] | [20]
inactive: all other assays above
